Laboratory results taken from PubChem BioAssay.
Activity calls are given as the source filed them. Unless noted, no rule for the calls is given here.

Experiments:
[1] = anti-His antibody binders, primary screen, artefact control for SMM control protein annotation, biochemical, small-molecule microarray, 635 nm fluorescence (AID 1128); conditions: anti-His Alexa647 antibody binding, higher = more signal;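 also: score merges feature fluorescence with signal-to-noise for each printed compound spot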
[2] = system: Human papillomavirus type 1a E7 protein (residues 1-88); test: HPV1a E7 small-molecule binders, primary screen, biochemical, small-molecule microarray, residues 1-88, 635 nm (AID 1129); conditions: small-molecule microarray binding, fluorescence 635 nm; higher = more signal
[3] = molecular target: Focal adhesion kinase 1 (Homo sapiens) (UniProt Q05397); test: small-molecule microarray binders of FAK, primary screen, biochemical, 635/667 nm fluorescence, BSA, DTT (AID 1130); conditions: PTK2 binding, 635 nm fluorescence, higher = more signal;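 also: composite of spot emission at 667 nm and signal to noise over triplicate slides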
[4] = system: Fibrinogen (Alexa647-labelled); test: fibrinogen binders on compound microarrays, profiling panel, artefact control for SMM control-protein annotation, biochemical, small-molecule microarray, 635/667 nm fluorescence (AID 1131); conditions: fibrinogen-A647 binding fluorescence, higher = more signal;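 also: z-score merges 667 nm fluorescence with per-spot signal-to-noise over triplicate slides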
[5] = molecular target: Follistatin (Homo sapiens) (UniProt P19883); test: follistatin binders on small-molecule microarrays, primary screen, biochemical, small-molecule microarray, 635/667 nm fluorescence (AID 1132); conditions: FST binding, 635 nm fluorescence, higher = more signal
[6] = molecular target: Fibroblast growth factor 2 (Homo sapiens) (UniProt P09038); test: FGF2 binders on small-molecule microarrays, primary screen, biochemical, small-molecule microarray, 635/667 nm fluorescence (AID 1133); conditions: small-molecule microarray binding, FGF2, fluorescence 635/667; higher = more signal
[7] = mitochondrial membrane potential change in A549 cells, profiling panel, cell-based, JC-1 fluorescence, basal, 24 h, 100 nL (AID 1138); conditions: higher = more signal;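 also: A549 lung adenocarcinoma cells under basal conditions with no added stimulus; test concentration not given here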
Lefty1 = Lefty1 binders on small-molecule microarrays, primary screen, biochemical, small-molecule microarray, 635/667 nm fluorescence (AID 1139); conditions: small-molecule microarray binding, fluorescence 635/667; higher = more signal
[8] = system: wheat germ agglutinin (Triticum aestivum), Alexa647-labelled; test: wheat germ agglutinin binders on compound microarrays, profiling panel, artefact control for SMM control-protein annotation, biochemical, small-molecule microarray, 635/667 nm fluorescence (AID 1140); conditions: WGA-A647 binding, 635 nm fluorescence, higher = more signal;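 also: score merges 667 nm feature emission with signal to noise over triplicate slides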
[9] = molecular target: Luciferin 4-monooxygenase (Photinus pyralis) (UniProt P08659); test: firefly luciferase enzyme inhibitors, primary screen, biochemical, luminescence, purified enzyme, 2006 set (AID 1141); conditions: SteadyGlo luminescence, 30 min, higher = more signal, called active from +8 up or from −8 down;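 also: cell-free assay with purified firefly luciferase at 100 ng per well in PBS; test concentration not given here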
[10] = system: Wnt5a (protein binding on small-molecule microarray); test: Wnt5a binders on small-molecule microarray, primary screen, biophysical, 635/667 nm fluorescence (AID 1142); conditions: 635 nm fluorescence, higher = more signal;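 also: fluorescence read at 667 nm with signal to noise per printed feature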
[11] = cell viability in Huh7 cells, primary screen, cytotoxicity control for HCV replication inhibitor project, CellTiter-Glo luminescence, basal, 48 h (AID 1143); conditions: Huh7 HCV replicon, higher = more signal, called active from +8 up or from −8 down;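 also: Huh7 hepatoma cells carrying a hepatitis C replication reporter with no stimulus; test concentration not given here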
[12] = P. aeruginosa biofilm formation inhibitors, primary screen, PAO1 strain, BacTiter-Glo luminescence, LB-PBS (AID 1144); conditions: 12 h, higher = more signal
[13] = CREB reporter modulators without forskolin, primary screen, cell-based, PC12, CRE-LacZ reporter, unstimulated (AID 1145); conditions: no forskolin, luminescence, 4.5 h, higher = more signal, called active from +8 up or from −8 down
[14] = CREB reporter modulators under forskolin, primary screen, cell-based, PC12, CRE-LacZ reporter, forskolin-stimulated (AID 1146); conditions: luminescence, 4.5 h, higher = more signal, called active from +8 up or from −8 down;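 also: PC12 cells with 6xCRE LacZ reporter stimulated by forskolin 10 µM; beta-galactosidase reporter signal reflecting CREB driven transcription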
[15] = molecular target: Streptavidin (Streptomyces avidinii) (UniProt P22629); test: streptavidin binders on small-molecule microarray, primary screen, artefact control for SMM compound annotation, biophysical, 635/667 nm fluorescence (AID 1147); conditions: streptavidin binding, higher = more signal;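 also: signal reflects streptavidin binding to arrayed compounds as a control protein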
[16] = small-molecule binders of probe aInhba, primary screen, biochemical, small-molecule microarray, 635/667 nm fluorescence (AID 1148); conditions: higher = more signal;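 also: score merges 667nm spot fluorescence with signal-to-noise for antibody binding to printed compounds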
Torsin-1A (Homo sapiens) [17] = molecular target: Torsin-1A (Homo sapiens) (UniProt O14656); test: torsin A binders from cell lysate, primary screen, small-molecule microarray, wild-type, 635/667 nm (AID 1149); conditions: COS7 hTOR1A-WT lysate, 635 nm fluorescence, higher = more signal
Torsin-1A (Homo sapiens) [18] = molecular target: Torsin-1A (Homo sapiens) (UniProt O14656); test: small-molecule binders of mutant TOR1A in lysate, primary screen, cell lysate, small-molecule microarray, COS7 lysate, 635/667 nm fluorescence (AID 1150); conditions: COS7 hTOR1A mutant lysate, 635 nm fluorescence, higher = more signal;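 also: score pools 667 nm emission and signal to noise measuring lysate protein binding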
[19] = system: Sonic hedgehog protein (Shh); test: small-molecule binders of Shh protein, primary screen, biochemical, small-molecule microarray, 635/667 nm fluorescence (AID 1151); conditions: small-molecule microarray binding, 635 nm fluorescence; higher = more signal;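 also: Shh protein binding to compounds spotted on small-molecule microarray slides; score combines spot fluorescence intensity with signal-to-noise across triplicate slides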

Follistatin (Homo sapiens), sequence (P19883 whole entry, looked up): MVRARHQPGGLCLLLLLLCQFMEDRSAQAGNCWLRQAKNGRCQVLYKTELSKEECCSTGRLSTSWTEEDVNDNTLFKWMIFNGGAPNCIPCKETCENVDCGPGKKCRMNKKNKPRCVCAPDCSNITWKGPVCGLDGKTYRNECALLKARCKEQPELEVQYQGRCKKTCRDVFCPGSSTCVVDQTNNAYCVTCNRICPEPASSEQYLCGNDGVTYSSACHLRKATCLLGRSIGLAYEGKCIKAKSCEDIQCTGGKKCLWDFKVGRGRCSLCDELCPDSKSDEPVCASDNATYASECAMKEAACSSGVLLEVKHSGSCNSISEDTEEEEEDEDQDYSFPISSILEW
Focal adhesion kinase 1 (Homo sapiens), sequence (Q05397 whole entry, looked up): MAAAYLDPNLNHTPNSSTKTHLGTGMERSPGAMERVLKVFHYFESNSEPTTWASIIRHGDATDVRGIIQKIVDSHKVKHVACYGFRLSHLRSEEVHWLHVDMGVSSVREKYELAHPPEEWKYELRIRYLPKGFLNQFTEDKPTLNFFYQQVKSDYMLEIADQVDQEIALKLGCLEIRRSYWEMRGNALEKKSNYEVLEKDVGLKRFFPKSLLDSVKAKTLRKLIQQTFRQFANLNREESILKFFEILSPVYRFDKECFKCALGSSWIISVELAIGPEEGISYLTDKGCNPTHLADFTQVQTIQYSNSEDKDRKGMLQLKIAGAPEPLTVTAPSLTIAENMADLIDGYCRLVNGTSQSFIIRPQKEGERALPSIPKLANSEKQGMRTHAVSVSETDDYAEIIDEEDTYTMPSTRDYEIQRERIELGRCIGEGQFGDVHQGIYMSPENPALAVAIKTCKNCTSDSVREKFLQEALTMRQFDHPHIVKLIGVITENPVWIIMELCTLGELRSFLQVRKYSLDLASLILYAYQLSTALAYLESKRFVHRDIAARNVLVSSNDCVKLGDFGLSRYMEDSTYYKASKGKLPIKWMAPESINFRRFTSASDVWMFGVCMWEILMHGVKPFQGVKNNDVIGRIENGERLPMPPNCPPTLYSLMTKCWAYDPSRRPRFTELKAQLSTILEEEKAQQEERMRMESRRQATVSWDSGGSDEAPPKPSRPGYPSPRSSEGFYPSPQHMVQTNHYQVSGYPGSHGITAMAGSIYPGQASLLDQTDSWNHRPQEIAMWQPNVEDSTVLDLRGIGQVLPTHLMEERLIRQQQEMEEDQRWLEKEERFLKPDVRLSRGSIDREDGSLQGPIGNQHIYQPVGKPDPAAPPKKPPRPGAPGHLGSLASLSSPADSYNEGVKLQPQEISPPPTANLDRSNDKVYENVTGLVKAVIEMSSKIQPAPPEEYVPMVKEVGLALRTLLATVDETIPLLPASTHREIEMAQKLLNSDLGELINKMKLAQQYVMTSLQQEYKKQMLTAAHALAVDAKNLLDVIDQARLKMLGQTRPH
Fibroblast growth factor 2 (Homo sapiens), sequence (P09038 whole entry, looked up): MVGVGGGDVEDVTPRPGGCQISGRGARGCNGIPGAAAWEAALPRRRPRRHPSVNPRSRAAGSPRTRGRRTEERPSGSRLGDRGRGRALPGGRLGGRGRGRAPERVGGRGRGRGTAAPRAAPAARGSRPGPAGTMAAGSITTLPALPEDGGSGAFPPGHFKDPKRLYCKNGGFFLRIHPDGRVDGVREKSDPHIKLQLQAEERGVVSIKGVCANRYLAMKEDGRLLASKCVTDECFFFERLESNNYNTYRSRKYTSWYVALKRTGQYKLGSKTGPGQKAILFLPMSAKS
Streptavidin (Streptomyces avidinii), sequence (P22629 whole entry, looked up): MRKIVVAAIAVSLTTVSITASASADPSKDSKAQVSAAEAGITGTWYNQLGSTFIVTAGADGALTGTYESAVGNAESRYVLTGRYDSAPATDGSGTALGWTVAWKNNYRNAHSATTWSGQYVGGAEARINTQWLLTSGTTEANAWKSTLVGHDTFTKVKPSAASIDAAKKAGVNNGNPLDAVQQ
Luciferin 4-monooxygenase (Photinus pyralis), sequence (P08659 whole entry, looked up): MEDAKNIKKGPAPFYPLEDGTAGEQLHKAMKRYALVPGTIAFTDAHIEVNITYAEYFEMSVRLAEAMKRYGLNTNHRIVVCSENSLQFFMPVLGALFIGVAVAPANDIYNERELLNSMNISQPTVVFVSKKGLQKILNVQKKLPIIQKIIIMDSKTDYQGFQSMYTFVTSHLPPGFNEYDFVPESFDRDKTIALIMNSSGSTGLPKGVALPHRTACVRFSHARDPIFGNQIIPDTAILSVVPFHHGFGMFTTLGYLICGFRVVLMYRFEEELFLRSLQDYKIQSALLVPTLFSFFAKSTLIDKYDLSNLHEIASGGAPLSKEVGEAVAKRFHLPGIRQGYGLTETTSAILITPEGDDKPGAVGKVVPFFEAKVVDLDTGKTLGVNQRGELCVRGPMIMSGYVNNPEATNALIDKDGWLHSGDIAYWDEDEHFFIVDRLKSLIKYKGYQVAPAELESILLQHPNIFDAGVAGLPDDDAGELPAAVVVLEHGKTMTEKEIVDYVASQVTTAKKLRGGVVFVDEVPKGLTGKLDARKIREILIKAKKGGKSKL
Torsin-1A (Homo sapiens), sequence (O14656 whole entry, looked up): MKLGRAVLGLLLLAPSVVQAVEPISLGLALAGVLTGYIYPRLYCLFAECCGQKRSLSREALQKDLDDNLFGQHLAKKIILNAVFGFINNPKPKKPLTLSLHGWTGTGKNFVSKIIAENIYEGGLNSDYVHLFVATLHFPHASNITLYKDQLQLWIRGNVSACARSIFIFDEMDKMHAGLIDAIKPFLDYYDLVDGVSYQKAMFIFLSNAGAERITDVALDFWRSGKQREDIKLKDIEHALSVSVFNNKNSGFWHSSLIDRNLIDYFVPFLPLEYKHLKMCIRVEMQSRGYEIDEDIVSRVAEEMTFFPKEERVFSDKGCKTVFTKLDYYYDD

Row | SMILES | composite z-score [1] | composite z-score [2] | composite z-score [3] | composite z-score [4] | composite z-score [5] | composite z-score [6] | z-score [7] | composite z-score (Lefty1) | composite z-score [8] | z-score [9] | composite z-score [10] | z-score [11] | z-score [12] | z-score [13] | z-score [14] | composite z-score [15] | composite z-score [16] | composite z-score (Torsin-1A (Homo sapiens) [17]) | composite z-score (Torsin-1A (Homo sapiens) [18]) | composite z-score [19]
1 | CCCCCCc1nc(-c2ccc(OC)nc2)cc2c1[Si](C(C)C)(C(C)C)OC2 | -0.102 | -0.493 | -0.206 | -0.137 | -0.0974 | -0.206 | -1.46 | -0.0037 | -0.218 | 0.997 (inactive) | -0.446 | -3.35 (inactive) | -0.757 (inactive) | -0.36 (inactive) | -0.565 (inactive) | 0.151 | -0.0963 | -0.734 | 0.706 | -0.0247
2 | CC(C)CNC(=O)[C@@]1(C)c2ccccc2C(=O)N(Cc2cc(F)cc(C(F)(F)F)c2)[C@H]1c1ccc(CO)cc1 | 0.83 | 0.85 | 0.0301 | 0.51 | 1.16 | 0.803 | 0.165 | 0.372 | 0.154 | 0.189 (inactive) | 0.03 | 0.169 (inactive) | -0.428 (inactive) | -0.321 (inactive) | 0.13 (inactive) | -0.26 | -0.0719 | 0.194 | 0.127 | 1.23
3 | CCOC(=O)C1=CC[C@@H](c2ccc(F)cc2)N(S(=O)(=O)c2ccc(C)cc2)[C@H]1c1ccc([N+](=O)[O-])cc1 | 0.353 | 1.19 | 0.866 | 0.954 | 0.283 | -0.218 | 1.83 | 0.242 | 0.742 | 2.28 (inactive) | 0.0382 | -2.52 (inactive) | -1.24 (inactive) | -1.73 (inactive) | 0.66 (inactive) | 0.812 | 0.0131 | -0.116 | 0.599 | -0.0316
4 | CO[C@H]1O[C@H](CO)[C@@H](OC(=O)Nc2ccc(C(F)(F)F)cc2)[C@H](OC(=O)Nc2ccccc2-c2ccccc2)[C@H]1OC(=O)Nc1ccccc1-c1ccccc1 | 1.7 | 1.26 | 0.735 | 1.04 | 1.27 | 0.686 | -0.132 | 0.617 | 0.662 | -0.68 (inactive) | 0.856 | -6.09 (inactive) | 0.435 (inactive) | 0.447 (inactive) | -0.747 (inactive) | 0.967 | 0.0504 | 0.276 | 0.263 | 1.61
5 | NC(=O)NCC#Cc1ccc2c(c1)[C@]1(C(=O)N2)[C@H](C(=O)N2CCCCCCC2)[C@H]2C(=O)O[C@H](c3ccccc3)[C@H](c3ccccc3)N2[C@@H]1c1ccc(O)cc1 | 0.0328 | 1.01 | 0.568 | 0.879 | 1.52 | 1.15 | -1.16 | 0.784 | 1.15 | -0.161 (inactive) | 0.399 | 0.33 (inactive) | -0.209 (inactive) | 0.0695 (inactive) | -0.745 (inactive) | 1.05 | 1.51 | 0.529 | 0.676 | 1.22
6 | CC1CC/C=C\[C@H]2OC34C=CCN(CCN5CCOCC5)C(=O)[C@H]3N(CCCCCCO)C(=O)[C@@H]4C2C(=O)O1 (stereo not given in full) | -0.37 | -0.986 | -0.411 | -2.12 | 0.0859 | -0.649 | 0.746 | -0.259 | -0.7 | -0.934 (inactive) | -0.603 | 0.524 (inactive) | 0.0591 (inactive) | 0.605 (inactive) | 0.241 (inactive) | -0.66 | -0.104 | -1.52 | -0.948 | 0.527
7 | COc1ccc(NC(=O)O[C@H]2[C@H](OC(=O)Nc3ccc4c(c3)OCO4)[C@H](OC(=O)Nc3ccc4c(c3)OCO4)[C@@H](OC)O[C@@H]2CO)cc1 | 1.45 | 1.25 | 0.216 | 0.362 | 1.29 | 0.319 | 0.0258 | 0.293 | 0.8 | -6.52 (inactive) | 0.0873 | -2.42 (inactive) | 0.883 (inactive) | 0.456 (inactive) | -0.92 (inactive) | -0.0821 | -0.0131 | 0.207 | 1.91 | 0.725
8 | C[C@H]1C2[C@H](Cc3ccccc3)NC(=O)[C@]23C(=O)NCC(=O)N2CCC[C@H]2C(=O)NC/C=C\C/C=C/C3[C@@H]2O[C@]12C (stereo not given in full) | -0.151 | -0.0402 | -0.258 | -0.454 | 0.278 | 1.1 | 0.546 | 0.0393 | -0.121 | -1.25 (inactive) | 0.0076 | 0.493 (inactive) | 0.716 (inactive) | 0.495 (inactive) | -0.294 (inactive) | -0.744 | -0.018 | -0.266 | -0.618 | 1.2
9 | C=CC[C@@]1(C(=O)N(C)C)N=C(c2ccc(OCCCO)cc2)O[C@@H]1c1ccccc1 | 2.63 | 1.24 | 0.356 | 0.3 | 0.0236 | 0.298 | -0.324 | -0.68 | 1.02 | 0.213 (inactive) | 0.919 | -1.45 (inactive) | 0.442 (inactive) | 0.652 (inactive) | 0.535 (inactive) | -0.232 | 0.496 | 0.986 | 0.571 | -0.0763
10 | CC(=O)c1ccc(C(O)C2C=CC3C(=O)NC(=O)C3N2Nc2ccc(Cl)cc2Cl)cc1 (stereo not given) | 1.48 | -0.106 | -0.363 | -0.131 | 0.504 | -0.115 | -0.76 | -0.0596 | 0.564 | 0.284 (inactive) | 0 | 0.102 (inactive) | -0.806 (inactive) | 0.626 (inactive) | 0.412 (inactive) | 0.147 | 0.0565 | 0.027 | 0.0127 | -0.257
